Bioassay records from PubChem BioAssay.
Hits are enriched below; roughly 8.6% of the tested compounds scored in any of these assays.
MARV entry inh – qHTS for Inhibitors of binding or entry into cells for Marburg Virus; Potency, µM (titrated, usually from 49.2 µM), without a hit: at the top dose activity change, negative = inhibition, actives largely listed as inhibitors; Marburg virus pseudotype entry/binding inhibition, cell-based; 18,000 compounds, 6.5% hits; AID 720532, 2013
LASV entry inh – qHTS for Inhibitors of binding or entry into cells for Lassa Virus; Lassa virus pseudotyped entry inhibition, cell-based qHTS; Potency, µM (series often up to 49.2 µM), inactives show at the highest dose activity change, negative = inhibition, usual class: inhibitors; 18,000 compounds, 4.1% hits; AID 720533, 2013
An asterisk follows results filed as active; ! = a repeat was not active; [ ] = another dose, or the depositor's remark. The call rests on the fitted dose curve; tested in HEK293 cells. On the % scale 0 is the no-effect control and ±100 the full control effect; potency means the concentration at half of the fitted maximal effect.

`O=C(Cc1ccc(Cl)c(Cl)c1)N1CCCCC1CN1CCCC1` (stereo unspecified) gave MARV entry inh 7.94µM* and LASV entry inh inconclusive.
O=C(OCc1cn([C@H]2CN(C(=O)c3cccs3)[C@@H](c3ccc(Cl)cc3)C[C@H]2O)nn1)c1ccccc1 was read as MARV entry inh -8.9% and LASV entry inh -12.3%.
COCC=CC1=CC2=CC(=O)C(C)(OC(=O)c3cnc4ccccc4n3)C(=O)C2=CN1C1CC1 (stereo unspecified) was read as MARV entry inh 32.2%[8.59 µM] and LASV entry inh 6.2%[8.59 µM].
For c1ccc2c(c1)[nH]c1cnccc12 the results were MARV entry inh 11.5% and LASV entry inh 16.4%.
CCOC(=O)C(CCc1ccccc1)NC(C)C(=O)N1CCCC1C(=O)O (stereo unspecified) was read as MARV entry inh 5.7% and LASV entry inh 3.5%.
Screening CC(=O)c1ccc(OCc2cn(CC(=O)c3ccc(O)cc3)nn2)cc1C returned MARV entry inh 12.0% and LASV entry inh 8.1%.
Screening CCCCCC(=O)N1C[C@H](O)[C@@H](n2cc(C3CC3)nn2)C[C@H]1c1ccc(OC)cc1 returned MARV entry inh 12.9% and LASV entry inh 8.2%.
Screening COC1=CC2C(=O)C(C(c3ccccc3)C2C)C1(O)c1cccc(OC)c1 (stereo unspecified) returned MARV entry inh 15.2%[8.59 µM] and LASV entry inh 8.0%[8.59 µM].
C[C@@H]1O[C@@H](O[C@H]2CC[C@]3(C=O)C4CC[C@]5(C)[C@@H](C6=CC(=O)OC6)CC[C@]5(O)[C@@H]4CC[C@]3(O)C2)[C@H](O)[C@H](O)[C@H]1O (stereo partly specified) was read as MARV entry inh 0.1µM* and LASV entry inh 0.112µM*.
`CN(C)c1cc2c(Nc3ccc4nc(Cc5ccccc5)[nH]c4c3)ncnc2cn1` gave MARV entry inh 90.9% and LASV entry inh 57.1%.
`COC(=O)C1=C(C)N(Cc2ccccc2)C(=NCCc2cccnc2)NC1c1ccc(Br)cc1` (stereo unspecified) gave MARV entry inh 4.2%[8.59 µM] and LASV entry inh -4.1%[8.59 µM].
Cc1ccccc1-c1nc(NCCN2CCOCC2)c2ccccc2n1 was read as MARV entry inh -15.6% and LASV entry inh -2.9%.
COc1cccc([C@@H]2Oc3ccc(Br)cc3C(=O)[C@@H]2OC(=O)N[C@H]2CCCc3ccccc32)c1 was read as MARV entry inh -11.4%[8.59 µM] and LASV entry inh -10.2%[8.59 µM].
`Nc1c2ccccc2nc2ccccc12` gave MARV entry inh 14.1µM* and LASV entry inh inconclusive.
CCCCCC(=O)CC[C@@H]1[C@@H](C/C=C\CCCC(=O)O)[C@@H](O)C[C@H]1O was read as MARV entry inh 4.4% and LASV entry inh -14.3%.
For COc1ccc([C@]23Cc4cc(OC)c(OC)cc4[C@H](O2)C2=C(CC4(CCCCC4)OC2=O)O3)cc1 the results were MARV entry inh 2.0%[8.59 µM] and LASV entry inh -2.9%[8.59 µM].
COc1cc(/C=C/C(=O)CC(=O)/C=C/c2ccc(O)c(OC)c2)ccc1O was read as MARV entry inh inconclusive and LASV entry inh 31.6µM*!.
Screening C[C@H]1CCC/C=C/[C@@H]2C[C@H](O)C[C@H]2[C@H](O)/C=C/C(=O)O1 returned MARV entry inh 1.12µM* and LASV entry inh 1.12µM*.
Screening CNCC(=O)c1ccc(O)c(O)c1 returned MARV entry inh 15.8µM* and LASV entry inh -14.6%.
For CCC1=C[C@@H]2CN(C1)Cc1c([nH]c3ccccc13)[C@@](C(=O)OC)(c1cc3c(cc1OC)N(C)[C@H]1[C@@](O)(C(=O)OC)[C@H](OC(C)=O)[C@]4(CC)C=CCN5CC[C@]31[C@@H]54)C2 the results were MARV entry inh 1.41µM*! and LASV entry inh 12.6µM*!.
Screening Nc1ccc(Cl)cc1 returned MARV entry inh -1.2%[107 µM] and LASV entry inh inconclusive.
`Cc1[nH]c(/C=C2/C(=O)Nc3ccc(S(=O)(=O)Cc4c(Cl)cccc4Cl)cc32)c(C)c1C(=O)N1CCCC1CN1CCCC1` (stereo unspecified) gave MARV entry inh 14.1µM* and LASV entry inh -4.2%.
Screening CCN(CC)CCOc1ccccc1OC returned MARV entry inh -4.7% and LASV entry inh -3.8%.
For Cc1cc(C)c(OCc2cn(CC(=O)c3ccc(O)cc3)nn2)c(C)c1 the results were MARV entry inh 11.0% and LASV entry inh -21.5%.
CCCOC(C(=O)OC1CCN(C)CC1)(c1ccccc1)c1ccccc1 was read as MARV entry inh 6.31µM* and LASV entry inh 15.8µM*.
`COc1ccc(COc2cc(-c3cccc(OC)c3)nc3ccc(NC(=O)c4ccccc4)cc23)cc1` gave MARV entry inh inconclusive and LASV entry inh 10µM*.
Screening C=C(C)CO[C@H]1C=C[C@@H](c2ccccc2)O[C@H]1CO returned MARV entry inh 2.3%[8.59 µM] and LASV entry inh -23.9%[8.59 µM].
`CC(=O)c1ccc2c(c1)N(CCCN(C)C)c1ccccc1S2` gave MARV entry inh inconclusive and LASV entry inh -14.9%[17.8 µM].
Screening CCCC1CCCCN1 (stereo unspecified) returned MARV entry inh 3.6% and LASV entry inh -4.2%.
For COC(=O)c1ccc(CN2C(=O)[C@]3(O[C@H](C)CC4=CCCC43)c3c(Br)cccc32)cc1 (stereo partly specified) the results were MARV entry inh 5.0%[8.59 µM] and LASV entry inh -5.7%[8.59 µM].
For OC(c1ccccc1)(c1ccccc1)C1CCNCC1 the results were MARV entry inh -25.1%[17.8 µM] and LASV entry inh -0.6%[17.8 µM].
For O=S(=O)(CCOCc1ccc(-c2ccc3ncnc(Nc4ccc(OCc5cccc(F)c5)c(Cl)c4)c3c2)o1)c1ccccc1 the results were MARV entry inh -29.6% and LASV entry inh 42.5%.
`COC(=O)N1C2=C(c3ccccc3[C@@H]1CC(=O)O)[C@@H]1O[C@@H](C2)c2ccccc21` gave MARV entry inh inconclusive and LASV entry inh -14.4%[8.59 µM].
COc1ccc(C(=O)/C(Br)=C\C(=O)O)cc1 was read as MARV entry inh -24.9% and LASV entry inh inconclusive.
`Cc1c(C(=O)NCCc2cccnc2)cnn1-c1nccc(-c2ccccc2F)n1` gave MARV entry inh 36.9% and LASV entry inh -5.1%.
`COC(=O)C1=C[C@]2(c3ccccc3C[C@H](OC)[C@@H]2C)[C@H]2C=C[C@H]1C2` gave MARV entry inh 8.3%[8.59 µM] and LASV entry inh -22.8%[8.59 µM].
`CCCC[C@H]1CN2[C@H](c3ccc(Br)cc3)[C@H](C)CC[C@H]2C(=O)O1` gave MARV entry inh 1.8%[8.59 µM] and LASV entry inh 8.2%[8.59 µM].
Screening CO[C@H]1[C@@H](O)C[C@H](O[C@H]2[C@@H](O)C[C@H](O[C@H]3[C@@H](O)C[C@H](O[C@H]4CC[C@@]5(C)[C@H](CC[C@@H]6[C@@H]5C[C@@H](O)[C@]5(C)[C@@H](C7=CC(=O)OC7)CC[C@]65O)C4)O[C@@H]3C)O[C@@H]2C)O[C@@H]1C returned MARV entry inh 7.08µM* and LASV entry inh inconclusive.
CC=COC(=O)N[C@@H](c1ccccc1)[C@]1(C(C)=O)CCOC1=O was read as MARV entry inh 6.8%[8.59 µM] and LASV entry inh 24.4%[8.59 µM].
`O=C(Nc1ccc(S(=O)(=O)N2CCOCC2)cc1)c1cc(Cl)ccc1NS(=O)(=O)c1ccc(Cl)s1` gave MARV entry inh 13.3% and LASV entry inh -14.2%.
For CCN1C(=NCCc2cccnc2)NC(c2ccccc2)C(C(=O)OC)=C1C (stereo unspecified) the results were MARV entry inh inconclusive and LASV entry inh -7.9%[8.59 µM].
For Clc1ccc(COC(Cn2ccnc2)c2ccc(Cl)cc2Cl)cc1 (stereo unspecified) the results were MARV entry inh inconclusive and LASV entry inh 35.5µM*!.
COc1cc2oc(=O)cc(-c3ccc(-c4cccc(N)c4)cc3)c2c(OC)c1OC was read as MARV entry inh inconclusive and LASV entry inh -20.6%.
